A selection: hits, their analogues and other compounds. The true share with any hit is near 12%.
Arbovirus inh – blocks arbovirus infection | AID 1251 | inhibition, % at 10 µM | arbovirus infection cell-based antiviral screen | actives 0.37% (n = 200,000); in the data active means inhibition above about 30%
L major viab – Leishmania major promastigote growth inhibition; Leishmania major promastigotes, resazurin fluorescence viability; inhibition, % at 10 µM; actives 9% (n = 200,000); in the data active means inhibition above about 50%;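 further: promastigotes grown with compound for 44 hours at 28 °C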
CHOP inhibitor – inhibitors of CHOP induction in ER stress response | inhibition, % at 10 µM | actives 3.8% (n = 220,000) | CHO-K1 CHOP-promoter luciferase, tunicamycin-induced, 15-18 h | AID 2732;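 active means compounds that reduced the stress-induced luciferase reporter signal by more than about 70% of percent inhibition, limit read from the data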;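 further: 0% = tunicamycin plus vehicle and 100% = wells without tunicamycin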
WT yeast gro inh – growth inhibition of WT yeast, mitochondrial fusion screen | mitochondrial fusion phenotypic screen, WT strain | actives 2.1% (n = 190,000) | AID 1362 | inhibition, % at 10 µM; in the data active means inhibition above about 58%; tested in S. cerevisiae
CHOP confirm – confirmation of CHOP induction inhibitors; shares compounds with CHOP inhibitor; CHO-CHOP promoter luciferase reporter, tunicamycin-induced, luminescence; inhibition, % at 10 µM; actives 45% (n = 2,100); AID 504437;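 active means mean of three repeat readings of reporter signal inhibition above a set limit, cut at about 70% in these data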;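 further: 0% = tunicamycin plus vehicle and 100% = wells lacking tunicamycin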
An asterisk follows results filed as active; . = no result shown.

SMILES	Arbovirus inh	L major viab	CHOP inhibitor	WT yeast gro inh	CHOP confirm
Cc1cc(NC(=O)CCS(=O)(=O)c2nc(-c3ccccc3)cc(C(F)(F)F)n2)no1	9	.	.	5	-229
CCN(CC)c1ccc2c(c1)oc(=O)c1c(Cl)cc(=O)oc12	-32	2	108*	7	26
COc1ccc2nc(SCC(=O)Nc3ccc4sc(C)nc4c3)c(C#N)cc2c1	-12	-4	2	0	.
Cn1ncc2c(N3CCC(Cc4ccccc4)CC3)ncnc21	-26	10	13	21	.
COc1ccc(C)cc1NC(=O)C(=O)NNC(=O)c1ccco1	-2	-8	12	4	.
CC(=O)c1cccc(N(C(=O)Cn2nnc3ccccc32)C(C(=O)NCC2CCCO2)c2ccc(N3CCOCC3)cc2)c1 (centres undefined)	3	0	-6	-14	.
Cc1cc(N2CCN(c3ccc([N+](=O)[O-])c4cccnc34)CC2)c2ccccc2n1	-30	7	105*	-1	54
Cc1cc(/C=N/n2cnnc2)c(C)n1-c1ccc(OCc2ccc(Cl)cc2)cc1	-37	98*	99*	66*	91*
COc1ccc(C2=CC(=O)C=CC2=O)cc1	.	.	103*	.	-79
CC(C)(C)C1C/C(=C/c2ccccn2)C(=O)/C(=C/c2ccccn2)C1 (centres undefined)	-28	101*	109*	69*	137*
CCOC(=O)c1nnc(-c2ccccc2)nc1Oc1ccc(Cl)cc1	12	6	106*	-7	-4
CCOc1ccccc1/C=C(\C#N)C(=O)Nc1cccc(C(=O)O)c1	.	.	-26	.	.
Cc1cc(C)n(S(=O)(=O)c2cccc(Cl)c2Cl)n1	-2	9	.	8	.
COc1cccc(N2CCN(C(c3ccccn3)c3nnnn3C(C)(C)C)CC2)c1 (centres undefined)	-5	-4	-9	-7	.
Cc1cccc(NC(=S)NC(NC(=O)OCc2ccccc2)C(Cl)(Cl)Cl)c1 (centres undefined)	14	33	106*	-2	103*
CCN(CC)c1ccc(/C=C/C(=O)c2ccc(Br)cc2)cc1	16	-4	18	21	.
Cc1cc(S(=O)(=O)Nc2ccc3ccccc3c2)c(C)s1	6	7	111*	32	52
CCCn1c(SCC(=O)c2ccc3c(c2)NC(=O)CO3)nc2ccccc21	-11	2	103*	11	5
CCCCCCCCCS(=O)(=O)N/N=C/c1cccc([N+](=O)[O-])c1	-28	-4	99*	88*	97*
Cc1ccc(C(=O)OCC(=O)c2cc(C)n(CC3CCCO3)c2C)cc1 (centres undefined)	5	2	2	-3	.
COc1ccc(N2CCN(C(CNC(=O)OCc3ccccc3)c3ccco3)CC2)cc1 (centres undefined)	-1	3	-11	20	.
O=C(COC(=O)CCc1nc2ccccc2c(=O)[nH]1)Nc1ccc2c(c1)OCO2	.	.	-1	.	.
CCSc1nc2ccccc2n1C(=O)/C=C/c1ccc(OC)c(OC)c1	-35	44	105*	-5	114*
Cc1nc(-c2ccc(S(=O)(=O)Oc3ccccc3Cl)s2)cs1	.	.	4	.	.
CC1=CC(C)(C)Nc2ccc(OC(=O)CCN3C(=O)c4ccccc4C3=O)cc21	-10	79*	108*	-10	-220
SMILES	Arbovirus inh	L major viab	CHOP inhibitor	WT yeast gro inh	CHOP confirm
COC(=O)c1sccc1NC(=O)CSc1ccccc1NS(=O)(=O)c1ccc(F)cc1	7	6	-9	27	.
CCOc1ccc(CCNc2ccc3nnc(-c4ccccc4)n3n2)cc1OCC	15	77*	97*	1	64
Cc1cc(=O)n2c(C(=O)Nc3ccc(C)c(C)c3)c(C(=O)Nc3ccccc3)sc2n1	-3	9	97*	-8	26
CN1CCN(C2=C(Cl)C(=O)C(c3cnc(N4CCCCC4)s3)=C(Cl)C2=O)CC1	-32	7	100*	21	-18
Cc1ccnc(NC(c2ccccc2O)c2oc(CO)cc(=O)c2O)c1 (centres undefined)	8	-6	-7	3	.
O=C(Nc1ccc(-c2nc3ncccc3o2)cc1)c1ccc(Br)o1	1	1	103*	-4	-18
Cc1c(N=C2NC(=O)/C(=C/c3ccc(O)cc3)S2)c(=O)n(-c2ccccc2)n1C	-9	-4	60	-2	.
O=C(CSc1ncn[nH]1)Nc1cc(S(=O)(=O)N2CCCC2)ccc1Cl	12	-5	-11	-17	.
Cc1ccc(N/C(N)=N/c2nc3c(c(=O)[nH]2)CCCC3)c(C)c1	-20	2	-5	-23	.
CCOC(=O)c1cnc(-n2nc(C)cc2C)nc1NC1CCCCC1	-33	100*	106*	82*	117*
Cc1cc(C(C)(C)C)oc1C(=O)N1CCN(C(=O)c2oc(C(C)(C)C)cc2C)CC1	7	-1	105*	14	115*
C/C(=N\Nc1ccc([N+](=O)[O-])cc1)c1ccc(O)cc1	-15	22	15	17	.
CC1=C(C)/C(=N\OC(=O)/C=C/c2ccccc2)C=CC1=O	-29	100*	104*	6	-143
CCc1c(C)sc(NC(=S)NC(C)C2CCCO2)c1C(=O)OC (centres undefined)	20	-1	2	9	.
O=C1c2cccc3cccc(c23)C(=O)N1CC1CCCO1 (centres undefined)	-1	1	26	12	.
Cc1cccc(OCC(=O)O/N=C(\N)c2ccc(Br)cc2)c1	.	.	18	.	.
O=C(CN1C(=O)NC(Cc2c[nH]c3ccccc23)C1=O)Nc1cccc(S(=O)(=O)N2CCCC2)c1 (centres undefined)	4	5	19	-2	.
N=C1S/C(=C\c2cn[nH]c2-c2ccc(F)cc2)C(=O)N1c1ccccc1F	-2	-2	103*	8	43
N#Cc1cccc(NC(=O)CN2C(=O)NC(Cc3ccccc3)C2=O)c1 (centres undefined)	.	.	17	.	.
O=C(Nc1ccccc1Cl)c1ccc(-c2ccccn2)s1	.	.	-27	.	.
CCO[C@@H]1OC(C(=O)NCc2nc3ccccc3[nH]2)=C[C@H](c2ccc(C(F)(F)F)cc2)[C@H]1CCCO	-15	13	-11	1	.
CCOC(=O)c1c(N/N=C/c2cccnc2)n[nH]c1C	.	.	-17	.	.
COc1cccc(-c2n[nH]c(=S)n2Cc2ccco2)c1	.	.	1	.	.
Cn1c(=O)[nH]c(=O)c2c1nc(SCCO)n2CC(O)COc1ccccc1 (centres undefined)	6	-5	13	1	.
CC1=C(C)/C(=N\OS(=O)(=O)c2ccc(C)cc2)C=CC1=O	-30	100*	108*	85	104*
SMILES	Arbovirus inh	L major viab	CHOP inhibitor	WT yeast gro inh	CHOP confirm
COc1ccc(C(=O)NC(=S)NC(C)(C)C)cc1Br	7	-2	106*	32	-16
CC(C)c1ccccc1NC(=O)Cn1c(/C=C/c2ccccc2)nc2ccccc21	.	.	99*	.	101*
CN(C)Cc1cccc([N+](=O)[O-])c1O	.	.	11	.	.
c1ccc(Nc2nc(N3CCCCC3)nc(N3CCCCC3)n2)cc1	1	26	41	52	.
O=C(/C=C/c1cccs1)c1ccc([N+](=O)[O-])cc1	.	.	8	.	.
CCc1ccc(C(=O)/C=C/Nc2ccc(S(=O)(=O)Nc3cnc4ccccc4n3)cc2)cc1	.	.	101*	.	9

Compound activity (PubChem BioAssay)
